Screens from PubChem BioAssay.
Beta apoptosis – blocks beta cell apoptosis | INS-1E cytokine-induced death, ATP luminescence, 48 h; percent of positive-control rescue, neutral wells zero | protection from apoptosis, % (concentration not given with the values) | actives 0.8% (n = 300,000);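 active = Every replicate reaches about 75%, or at least half do and their mean reaches it too, limit read from the data; inconclusive = At least half of replicates reach the limit but their mean does not; inactive = Under half of replicates reach the limit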;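 note: 0% = cytokine-treated negative control wells and 100% = positive control rescue; higher means more ATP so stronger rescue from cytokine killing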
A1 inh – inhibitors of the anti-apoptotic protein A1, read as caspase activation. MEF A1-2A-BIM cells, Caspase-Glo 3/7 luminescence, 3 h; percent of clofoctol response, vehicle zero. actives 0.066% (n = 330,000). AID 2462. caspase activation, % (no concentration beside the values);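 active = over half of replicate activation scores above 10%, or exactly half above 10 with the replicate mean above 10; inconclusive = replicate mean below 10 yet half the replicates above 10; inactive = over half of replicates below 10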
aSyn 5UTR inh – MLPCN primary screen, SNCA 5' untranslated region | alpha-synuclein 5'UTR reporter, inhibitor activity | inhibition, % (tested at 7.5 µM) | AID 1813 | actives 0.82% (n = 300,000); in the data active = inhibition above about 60%; inconclusive = no clear call, values can overlap the other calls;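 note: H4 neuroglioblastoma cells stably carrying SNCA 5'UTR luciferase fusion; 0% = DMSO wells and 100% = positive control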
Mdm2-MdmX inh – inhibitors of human Mdm2/MdmX interaction; actives 3% (n = 330,000); SaOS-2 split-luciferase Mdm2/MdmX complementation, luminescence; inhibition, % at 8 µM; O15151+Q00987; AID 485346;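 active = inhibition of at least 50% at 8 µM in the primary screen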
Target sequence (O15151 whole entry, looked up): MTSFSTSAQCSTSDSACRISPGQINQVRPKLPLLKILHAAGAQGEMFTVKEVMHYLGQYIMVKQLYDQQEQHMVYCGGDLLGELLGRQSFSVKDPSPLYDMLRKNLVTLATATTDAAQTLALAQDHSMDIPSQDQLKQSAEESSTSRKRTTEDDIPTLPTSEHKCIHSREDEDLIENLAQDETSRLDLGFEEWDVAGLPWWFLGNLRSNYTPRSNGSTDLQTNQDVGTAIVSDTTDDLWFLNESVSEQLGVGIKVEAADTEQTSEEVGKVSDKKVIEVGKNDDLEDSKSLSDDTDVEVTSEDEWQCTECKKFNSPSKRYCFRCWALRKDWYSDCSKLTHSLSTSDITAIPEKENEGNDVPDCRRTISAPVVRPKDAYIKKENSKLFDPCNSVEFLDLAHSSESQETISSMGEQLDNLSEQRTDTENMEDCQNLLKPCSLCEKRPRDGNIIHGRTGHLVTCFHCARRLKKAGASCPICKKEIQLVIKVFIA
Target sequence (Q00987 whole entry, looked up): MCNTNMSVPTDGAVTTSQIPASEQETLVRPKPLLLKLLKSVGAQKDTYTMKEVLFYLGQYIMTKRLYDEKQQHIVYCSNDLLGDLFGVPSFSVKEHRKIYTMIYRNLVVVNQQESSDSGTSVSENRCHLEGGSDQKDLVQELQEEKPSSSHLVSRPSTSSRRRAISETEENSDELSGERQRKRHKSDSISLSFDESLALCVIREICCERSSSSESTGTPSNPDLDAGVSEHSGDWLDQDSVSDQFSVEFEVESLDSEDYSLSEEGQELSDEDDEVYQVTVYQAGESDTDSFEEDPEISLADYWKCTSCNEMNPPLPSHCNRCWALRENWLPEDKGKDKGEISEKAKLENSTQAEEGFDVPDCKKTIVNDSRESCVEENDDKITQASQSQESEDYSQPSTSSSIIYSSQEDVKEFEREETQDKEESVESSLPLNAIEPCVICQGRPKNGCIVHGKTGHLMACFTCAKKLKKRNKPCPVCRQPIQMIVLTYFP
CSC inhib – blocks cancer stem cells; AID 2717; inhibition, % at 7.5 µM; cancer stem cell-like cells viability, luminescence; actives 1.1% (n = 300,000); in the data active = inhibition above about 75%; inconclusive = no clear call, values can overlap the other calls; tested in HMLE shEcad cells
An asterisk follows results filed as active; ? = inconclusive; nt = no result shown. Rows were chosen to be rich in hits. Some 4.1% of all compounds tested hit in one or more screens of this group.

SMILES	Beta apoptosis	A1 inh	aSyn 5UTR inh	Mdm2-MdmX inh	CSC inhib
COCC(=O)N1CCC(Oc2ccc(C(=O)NC(C)c3csc(C)n3)cc2)CC1 (stereo not drawn)	3	0	7	9	1
COC(=O)c1[nH]c2c(c1C)C(=O)CC(c1ccc(OC)cc1)C2 (stereo not drawn)	-2	-1	-9	16	-11
O=C(NCCc1c[nH]c2ccccc12)C(=O)Nc1ccccc1	-3	0	-65	-12	81*
CC(=O)Nc1ccc(SCC(=O)c2cc(C)ccc2C)cc1	1	1	-4	-3	10
CN(C)c1ccc(/C=N/NC(=O)COc2ccccc2)cc1	-10	0	-32	-3	-12
CC(C)CCN1CCNC(=O)C1CC(=O)N(C)CCCN1CCOCC1 (stereo not drawn)	1	0	18	5	-4
COc1cccc(/C=N/NC(=O)c2cc3c(OC)cccc3[nH]2)c1O	nt	0	86*	11	nt
O=S(=O)(c1cccc2nsnc12)N1CCCCC1	-7	-1	-7	22	-6
Cc1ccc(NS(=O)(=O)c2sc3ccc(Cl)cc3c2C)cc1	-5	0	2	17	98*
CC1(C)[C@@H](O)CC[C@]2(C)C3C(O)C=C4[C@H]5C[C@@](C)(CO)CC[C@]5(C)CC[C@]4(C)[C@]3(C)CC[C@@H]12 (stereo partly drawn)	-1	1	11	-21	126*
Cc1cccc(CN2C(=O)CSc3ccc(C(=O)NC4CC4)cc32)c1	4	1	9	10	-5
C=CCNc1nc(-c2c(C)nc3ncccn23)cs1	-9	0	-6	9	-33
CCOc1ccc(OCc2ccc(C(=O)N/N=C(\C)c3ccccn3)cc2)cc1	102*	0	64*	nt	-8
c1ccc(-c2nnc(-c3ccccn3)nn2)nc1	1	-7	-122	-37	6
c1ccc(Nc2scc(-c3ccccc3)[n+]2Cc2ccco2)cc1	0	-1	-222	-105	9
O=C(/C=C/c1c[nH]c2ccccc12)c1cccc2ccccc12	-2	1	-95	31	87*
CCCCCc1ccc(-c2cn(CN3C(=O)c4ccccc4C3=O)nn2)cc1	96*	-1	7	24	5
COc1ccc(C(CNC(=O)c2oc3ccc(OC)cc3c2C)N2CCCC2)cc1 (stereo not drawn)	-7	1	-31	-15	12
FC(F)(F)c1nc2ccccc2c2nc3ccccc3n12	1	0	-8	-2	5
O=[N+]([O-])c1ccc(COc2ccc(-c3[nH]ncc3-c3ccccc3)c(O)c2)cc1	25	0	-13	27	118*
CC(SCc1ccccc1)C(=O)Nc1ccc(F)cc1 (stereo not drawn)	0	0	-36	-9	-16
O=C(NCCc1ccc(Cl)cc1)c1ccc2c(c1)OCCO2	nt	0	-38	-86	nt
O=C1C2C(c3ccccc3)(C(=O)N1c1ccc(Cl)cc1)C2(c1ccccc1)c1ccccc1 (stereo not drawn)	1	0	35	31	75*
COc1cc(NC(C)CCCN)c2ncccc2c1 (stereo not drawn)	121*	-2	3	34	105*
Cc1cccc(C(C)C)c1NC(=O)c1cc2ccccc2o1	-4	1	19	5	-10
SMILES	Beta apoptosis	A1 inh	aSyn 5UTR inh	Mdm2-MdmX inh	CSC inhib
Cc1ccccc1OCC(=O)O/N=C(\N)c1ccncc1	-3	-1	-103	-19	-3
Cc1nc(C(=O)NNC(=O)c2c(-c3c(Cl)cccc3Cl)noc2C)cs1	86*	0	63*	30	35
Cc1c(C(=O)N2CCN(S(=O)(=O)c3ccccc3)CC2)oc2ccc(Br)cc12	nt	nt	nt	13	nt
N#Cc1c(Nc2ccccc2)sc(C(=O)c2ccc(F)cc2)c1N	91*	1	14	-20	42
CN1C(=O)CCC(CCC(=O)O)(c2ccccc2O)C1=O (stereo not drawn)	-2	0	-22	-5	4
Cc1ccc(/C=N/NC(=O)NC2CCCCC2)o1	-5	0	-66	-3	-3
COc1ccc(-c2sc3ccccc3c2/C=C/c2ccc(N)cc2)cc1	0	1	nt	-40	97*
CCc1ccc(CNC(=O)Cc2ccc(NC(=O)C3=C(C)OCCS3)cc2)cc1	28	-1	66*	45	61
COc1ccc(C(=O)OCC(=O)NC2CC2)cc1F	-6	1	nt	-6	-10
O=C(/C=C/c1ccc(O)cc1)c1ccc(NC2=C(N3CCCCC3)C(=O)c3ccccc3C2=O)cc1	10	-2	-35	48	90*
Cc1ccc(F)c(NC(=O)/C(C#N)=C(\O)c2ccc(C(C)(C)C)cc2)c1	-2	-2	-9	-17	79*
Cc1sc2ncnc(NCC3COc4ccccc4O3)c2c1C (stereo not drawn)	130*	0	2	nt	3
O=S(=O)(Nc1ccc(O)c(Sc2nc3ccccc3s2)c1)c1ccc(F)cc1	-8	1	36	13	-2
C=CCNC1=C(Cl)C(=O)c2ccccc2C1=O	97*	-2	2	25	43
Cc1nc(SCC(=O)Nc2ccc3[nH]c(=O)[nH]c3c2)nc(C)c1C	-4	1	nt	-1	2
Cc1cccc(NC(=O)N2CCCC(CNC(=O)c3ccccc3Cl)C2)c1C (stereo not drawn)	-5	0	-7	9	-10
COc1cc(C)c(C(C)C)cc1S(=O)(=O)n1cnc(C)c1	0	1	64*	26	55
Cc1cc[n+](CCC(=O)O)c2ccccc12	-6	0	12	-42	nt
COCCNc1nc2c(c(=O)n(C)c(=O)n2C)n1Cc1cccc(C(F)(F)F)c1	87*	0	2	7	nt
Cc1[nH]c2ccccc2c1CN1CCN(c2ccccn2)CC1	92*	0	4	15	-10
CC(=O)Nc1nonc1NC(C)=O	-11	0	-10	-21	3
O=C(CNC(=O)C1(c2ccccc2)CC1)Nc1ccc(F)c(F)c1	-6	0	16	-7	nt
Cc1csc(NC(=O)c2cn3ccccc3n2)n1	32	-8	82*	20	28
COCc1cc(CN2CCCC2)c(O)c2ncccc12	5	0	?	38	36
O=c1c(C(c2ccccc2)c2c(O)sc3ccccc3c2=O)c(O)sc2ccccc12	-6	1	-21	36	88*
Cc1c(C)c2ccc(OCC(=O)Nc3nccs3)cc2oc1=O	-7	-9	66*	-120	4
